Columns and labels:
Experiment in all cases: DAPPL (digital affinity profiling via proximity ligation, sequencing); 10 mM Tris-HCl pH 7.5, 50 mM NaCl, 1 mM DTT, 4% glycerol, room temperature, 30 min; GST-TFs on glutathione beads, 16-mer random dsDNA library, 0.1% formaldehyde crosslink after washing; high values mean tight binding
FEV = biological target: T1, FEV (Homo sapiens, UniProt Q99581 1-238); conditions: protein: recombinant; tags: N-terminal GST; dsDNA, one strand shown
T1 sequence: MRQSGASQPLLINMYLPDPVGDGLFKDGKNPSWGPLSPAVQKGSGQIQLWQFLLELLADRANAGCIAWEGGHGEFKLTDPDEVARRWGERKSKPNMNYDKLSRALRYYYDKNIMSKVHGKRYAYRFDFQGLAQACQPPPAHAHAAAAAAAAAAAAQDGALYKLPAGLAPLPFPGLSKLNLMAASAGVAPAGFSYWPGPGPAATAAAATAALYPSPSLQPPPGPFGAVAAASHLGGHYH
Outline: (§1)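 Human transcription factors were made in yeast as GST fusions, captured on glutathione beads and barcoded with DNA. With a tag-only sample included, the pool was incubated with 200 nmole of a random double-stranded 16-mer DNA library in Tris/NaCl/DTT/glycerol buffer at room temperature for 30 min, then crosslinked with 0.1% formaldehyde after washing, ligated by proximity, amplified and sequenced. For binding signal, each hexamer's read frequency for a factor is divided by its frequency for the tag-only sample.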

ETV5 = ETV5 (Homo sapiens, UniProt P41161 1-510); conditions: protein: recombinant; tags: N-terminal GST; dsDNA, one strand shown
Outline: as §1

HSF1 = HSF1 (Homo sapiens, UniProt Q00613 1-529); conditions: protein: recombinant; tags: N-terminal GST; chain copies: 3; dsDNA, one strand shown
Outline: as §1

SPIC = biological target: T2, SPIC (Homo sapiens, UniProt Q8N5J4 1-248); conditions: protein: recombinant; tags: N-terminal GST; dsDNA, one strand shown
T2 sequence: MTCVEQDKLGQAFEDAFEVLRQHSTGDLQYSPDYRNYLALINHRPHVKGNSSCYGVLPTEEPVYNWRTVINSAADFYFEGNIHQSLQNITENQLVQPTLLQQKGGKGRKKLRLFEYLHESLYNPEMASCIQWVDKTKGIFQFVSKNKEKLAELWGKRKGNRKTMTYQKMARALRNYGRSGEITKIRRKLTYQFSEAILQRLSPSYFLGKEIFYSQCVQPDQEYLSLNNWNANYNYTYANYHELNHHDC
Outline: as §1

ELF4 = ELF4 (Homo sapiens, UniProt Q99607 1-663); conditions: protein: recombinant; tags: N-terminal GST; dsDNA, one strand shown
Outline: as §1

ELK4 = biological target: T3, ELK4 (Homo sapiens, UniProt P28324-2 1-405); conditions: protein: recombinant; tags: N-terminal GST; dsDNA, one strand shown
T3 sequence: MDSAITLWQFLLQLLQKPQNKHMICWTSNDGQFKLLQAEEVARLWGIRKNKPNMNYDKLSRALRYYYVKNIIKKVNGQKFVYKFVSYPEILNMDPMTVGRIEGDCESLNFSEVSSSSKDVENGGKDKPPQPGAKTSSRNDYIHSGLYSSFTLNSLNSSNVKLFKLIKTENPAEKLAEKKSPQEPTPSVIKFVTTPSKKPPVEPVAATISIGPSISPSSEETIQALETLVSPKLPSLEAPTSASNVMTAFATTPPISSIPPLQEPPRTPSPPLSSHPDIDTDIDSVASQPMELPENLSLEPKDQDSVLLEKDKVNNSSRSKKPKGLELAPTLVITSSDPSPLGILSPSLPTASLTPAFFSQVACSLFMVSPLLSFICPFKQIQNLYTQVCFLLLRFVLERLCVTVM
Outline: as §1

ETV2 = biological target: T4, ETV2 (Homo sapiens, UniProt O00321 1-342); conditions: protein: recombinant; tags: N-terminal GST; dsDNA, one strand shown
T4 sequence: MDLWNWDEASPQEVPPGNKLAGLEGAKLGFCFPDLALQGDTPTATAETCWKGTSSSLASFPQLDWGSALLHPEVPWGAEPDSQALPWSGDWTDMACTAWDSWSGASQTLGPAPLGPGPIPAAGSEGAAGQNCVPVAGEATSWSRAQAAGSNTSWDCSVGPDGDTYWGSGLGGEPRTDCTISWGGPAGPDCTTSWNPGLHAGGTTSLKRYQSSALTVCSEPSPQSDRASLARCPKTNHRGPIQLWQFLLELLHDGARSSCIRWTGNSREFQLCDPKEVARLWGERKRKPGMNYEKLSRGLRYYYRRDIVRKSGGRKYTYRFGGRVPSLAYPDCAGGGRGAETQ
Outline: as §1

ELF3 = biological target: T5, ELF3 (Homo sapiens, UniProt P78545 1-371); conditions: protein: recombinant; tags: N-terminal GST; dsDNA, one strand shown
T5 sequence: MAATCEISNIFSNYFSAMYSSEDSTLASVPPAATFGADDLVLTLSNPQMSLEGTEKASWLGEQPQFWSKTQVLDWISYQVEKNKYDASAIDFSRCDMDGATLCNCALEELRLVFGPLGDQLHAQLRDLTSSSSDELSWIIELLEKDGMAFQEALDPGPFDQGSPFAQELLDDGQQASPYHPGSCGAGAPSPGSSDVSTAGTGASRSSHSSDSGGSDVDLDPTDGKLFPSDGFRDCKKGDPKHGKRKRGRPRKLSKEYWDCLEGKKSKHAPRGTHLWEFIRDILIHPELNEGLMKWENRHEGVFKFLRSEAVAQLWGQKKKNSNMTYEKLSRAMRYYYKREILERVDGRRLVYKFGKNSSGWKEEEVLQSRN
Outline: as §1

CRX = CRX (Homo sapiens, UniProt O43186 1-299); conditions: protein: recombinant; tags: N-terminal GST; dsDNA, one strand shown
Outline: as §1

ETV1 = ETV1 (Homo sapiens, UniProt P50549 1-477); conditions: protein: recombinant; tags: N-terminal GST; dsDNA, one strand shown
Outline: as §1

ERF = biological target: T6, ERF (Homo sapiens, UniProt P50548 1-548); conditions: protein: recombinant; tags: N-terminal GST; dsDNA, one strand shown
T6 sequence: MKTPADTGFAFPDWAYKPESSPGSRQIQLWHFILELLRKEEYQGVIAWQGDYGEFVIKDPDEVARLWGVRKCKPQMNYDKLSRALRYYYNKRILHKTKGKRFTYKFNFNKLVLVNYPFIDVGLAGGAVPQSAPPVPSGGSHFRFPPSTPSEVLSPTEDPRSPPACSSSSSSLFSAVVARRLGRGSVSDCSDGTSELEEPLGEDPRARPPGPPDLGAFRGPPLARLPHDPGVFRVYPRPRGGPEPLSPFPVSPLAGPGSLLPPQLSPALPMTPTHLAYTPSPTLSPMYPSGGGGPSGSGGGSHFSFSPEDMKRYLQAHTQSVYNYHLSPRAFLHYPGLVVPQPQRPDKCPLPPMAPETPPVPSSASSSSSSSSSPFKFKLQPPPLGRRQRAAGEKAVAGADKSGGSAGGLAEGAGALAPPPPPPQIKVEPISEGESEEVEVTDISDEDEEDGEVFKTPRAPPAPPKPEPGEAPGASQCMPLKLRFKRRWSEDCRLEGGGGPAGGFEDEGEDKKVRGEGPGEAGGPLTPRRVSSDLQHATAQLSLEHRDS
Outline: as §1

ETV3L = biological target: T7, ETV3L (Homo sapiens, UniProt Q6ZN32 1-361); conditions: protein: recombinant; tags: N-terminal GST; dsDNA, one strand shown
T7 sequence: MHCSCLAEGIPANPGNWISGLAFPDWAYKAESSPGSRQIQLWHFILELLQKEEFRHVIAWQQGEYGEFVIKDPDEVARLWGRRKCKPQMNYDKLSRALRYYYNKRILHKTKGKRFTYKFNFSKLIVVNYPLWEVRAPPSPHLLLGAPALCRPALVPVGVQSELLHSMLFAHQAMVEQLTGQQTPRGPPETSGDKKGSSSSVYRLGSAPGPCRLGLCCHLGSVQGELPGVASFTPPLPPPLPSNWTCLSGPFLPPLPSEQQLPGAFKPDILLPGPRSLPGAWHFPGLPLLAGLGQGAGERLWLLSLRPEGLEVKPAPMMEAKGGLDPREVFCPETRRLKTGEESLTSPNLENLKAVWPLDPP
Outline: as §1

ETS2 = biological target: T8, ETS2 (Homo sapiens, UniProt P15036 1-469); conditions: protein: recombinant; tags: N-terminal GST; dsDNA, one strand shown
T8 sequence: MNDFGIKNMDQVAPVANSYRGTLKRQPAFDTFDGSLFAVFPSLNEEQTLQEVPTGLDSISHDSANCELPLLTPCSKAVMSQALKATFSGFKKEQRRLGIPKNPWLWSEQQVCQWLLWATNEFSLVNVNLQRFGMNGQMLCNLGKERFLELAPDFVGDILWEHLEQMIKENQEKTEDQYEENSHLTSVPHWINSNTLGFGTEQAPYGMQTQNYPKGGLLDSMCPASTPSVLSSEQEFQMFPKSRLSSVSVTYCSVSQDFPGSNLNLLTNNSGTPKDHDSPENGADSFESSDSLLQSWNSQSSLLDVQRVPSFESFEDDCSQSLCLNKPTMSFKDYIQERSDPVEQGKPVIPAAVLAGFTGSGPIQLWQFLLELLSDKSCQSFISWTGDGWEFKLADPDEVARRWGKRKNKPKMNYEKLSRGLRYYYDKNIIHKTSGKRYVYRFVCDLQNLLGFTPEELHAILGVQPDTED
Outline: as §1

SPDEF = biological target: T9, SPDEF (Homo sapiens, UniProt O95238 1-335); conditions: protein: recombinant; tags: N-terminal GST; dsDNA, one strand shown
T9 sequence: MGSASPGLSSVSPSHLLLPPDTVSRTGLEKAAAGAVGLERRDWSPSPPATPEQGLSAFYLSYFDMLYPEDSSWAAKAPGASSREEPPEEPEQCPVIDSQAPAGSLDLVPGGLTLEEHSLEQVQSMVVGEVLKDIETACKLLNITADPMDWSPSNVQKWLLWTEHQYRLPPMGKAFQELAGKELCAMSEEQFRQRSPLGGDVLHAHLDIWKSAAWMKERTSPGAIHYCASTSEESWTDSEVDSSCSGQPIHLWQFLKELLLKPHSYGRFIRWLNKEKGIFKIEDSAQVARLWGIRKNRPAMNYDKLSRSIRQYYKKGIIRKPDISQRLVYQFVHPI
Outline: as §1

ETV7 = biological target: T10, ETV7 (Homo sapiens, UniProt Q9Y603 1-341); conditions: protein: recombinant; tags: N-terminal GST; dsDNA, one strand shown
T10 sequence: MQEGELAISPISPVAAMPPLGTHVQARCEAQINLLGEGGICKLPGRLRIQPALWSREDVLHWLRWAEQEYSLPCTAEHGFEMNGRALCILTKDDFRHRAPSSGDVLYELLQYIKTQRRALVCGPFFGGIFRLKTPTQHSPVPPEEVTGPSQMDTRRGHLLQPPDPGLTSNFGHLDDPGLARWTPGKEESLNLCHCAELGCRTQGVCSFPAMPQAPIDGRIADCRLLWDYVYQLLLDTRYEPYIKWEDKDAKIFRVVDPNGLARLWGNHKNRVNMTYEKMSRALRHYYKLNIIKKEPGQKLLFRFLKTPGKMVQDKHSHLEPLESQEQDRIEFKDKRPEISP
Outline: as §1

ELF5 = biological target: T11, ELF5 (Homo sapiens, UniProt Q9UKW6-2 1-255); conditions: protein: recombinant; tags: N-terminal GST; dsDNA, one strand shown
T11 sequence: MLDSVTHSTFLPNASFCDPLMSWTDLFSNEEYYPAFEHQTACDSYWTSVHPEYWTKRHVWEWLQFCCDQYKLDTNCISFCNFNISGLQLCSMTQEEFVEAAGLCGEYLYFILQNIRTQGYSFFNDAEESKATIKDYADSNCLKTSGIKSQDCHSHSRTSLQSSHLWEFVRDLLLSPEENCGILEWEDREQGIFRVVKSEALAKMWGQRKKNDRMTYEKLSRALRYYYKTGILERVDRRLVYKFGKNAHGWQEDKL
Outline: as §1

ETV3 = biological target: T12, ETV3 (Homo sapiens, UniProt P41162-2 1-143); conditions: protein: recombinant; tags: N-terminal GST; dsDNA, one strand shown
T12 sequence: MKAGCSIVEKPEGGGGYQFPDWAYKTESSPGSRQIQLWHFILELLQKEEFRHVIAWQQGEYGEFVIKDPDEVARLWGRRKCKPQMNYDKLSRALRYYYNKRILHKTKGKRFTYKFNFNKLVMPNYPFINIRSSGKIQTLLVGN
Outline: as §1

ETV6 = ETV6 (Homo sapiens, UniProt P41212 1-452); conditions: protein: recombinant; tags: N-terminal GST; dsDNA, one strand shown
Outline: as §1

Chain of ETV1 (P50549 whole entry): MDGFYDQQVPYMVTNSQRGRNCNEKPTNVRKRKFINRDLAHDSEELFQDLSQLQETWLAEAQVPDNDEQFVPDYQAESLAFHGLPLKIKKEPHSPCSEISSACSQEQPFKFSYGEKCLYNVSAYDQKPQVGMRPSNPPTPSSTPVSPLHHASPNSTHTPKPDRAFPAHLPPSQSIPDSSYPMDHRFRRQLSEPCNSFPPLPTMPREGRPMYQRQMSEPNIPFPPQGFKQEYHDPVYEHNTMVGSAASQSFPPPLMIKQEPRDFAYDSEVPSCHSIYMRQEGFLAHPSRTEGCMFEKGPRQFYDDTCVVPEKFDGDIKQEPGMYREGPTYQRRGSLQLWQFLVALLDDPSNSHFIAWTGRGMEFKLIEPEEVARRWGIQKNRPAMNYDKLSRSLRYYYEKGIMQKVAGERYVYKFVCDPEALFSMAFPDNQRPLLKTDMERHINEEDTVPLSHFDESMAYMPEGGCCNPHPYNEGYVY
Chain of ETV6 (P41212 whole entry): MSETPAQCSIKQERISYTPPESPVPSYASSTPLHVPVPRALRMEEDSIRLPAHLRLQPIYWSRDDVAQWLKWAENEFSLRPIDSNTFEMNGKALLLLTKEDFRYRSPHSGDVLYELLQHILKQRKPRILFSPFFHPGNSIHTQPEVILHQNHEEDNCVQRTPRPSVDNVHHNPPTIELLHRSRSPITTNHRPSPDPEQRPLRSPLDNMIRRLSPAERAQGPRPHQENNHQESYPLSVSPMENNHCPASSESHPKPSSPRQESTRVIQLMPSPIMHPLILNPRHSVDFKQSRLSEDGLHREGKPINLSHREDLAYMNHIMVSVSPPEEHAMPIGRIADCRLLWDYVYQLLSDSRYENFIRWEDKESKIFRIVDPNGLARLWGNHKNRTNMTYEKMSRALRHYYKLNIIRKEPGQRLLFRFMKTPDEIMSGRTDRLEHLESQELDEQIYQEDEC
Chain of CRX (O43186 whole entry): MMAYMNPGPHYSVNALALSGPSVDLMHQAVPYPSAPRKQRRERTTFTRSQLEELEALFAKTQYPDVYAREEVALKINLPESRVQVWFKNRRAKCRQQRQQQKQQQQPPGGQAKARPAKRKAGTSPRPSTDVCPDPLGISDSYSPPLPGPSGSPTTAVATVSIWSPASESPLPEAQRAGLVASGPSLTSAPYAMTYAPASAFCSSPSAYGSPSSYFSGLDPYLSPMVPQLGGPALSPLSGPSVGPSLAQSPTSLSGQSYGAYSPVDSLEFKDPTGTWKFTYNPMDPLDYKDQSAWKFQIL
Chain of HSF1 (Q00613 whole entry): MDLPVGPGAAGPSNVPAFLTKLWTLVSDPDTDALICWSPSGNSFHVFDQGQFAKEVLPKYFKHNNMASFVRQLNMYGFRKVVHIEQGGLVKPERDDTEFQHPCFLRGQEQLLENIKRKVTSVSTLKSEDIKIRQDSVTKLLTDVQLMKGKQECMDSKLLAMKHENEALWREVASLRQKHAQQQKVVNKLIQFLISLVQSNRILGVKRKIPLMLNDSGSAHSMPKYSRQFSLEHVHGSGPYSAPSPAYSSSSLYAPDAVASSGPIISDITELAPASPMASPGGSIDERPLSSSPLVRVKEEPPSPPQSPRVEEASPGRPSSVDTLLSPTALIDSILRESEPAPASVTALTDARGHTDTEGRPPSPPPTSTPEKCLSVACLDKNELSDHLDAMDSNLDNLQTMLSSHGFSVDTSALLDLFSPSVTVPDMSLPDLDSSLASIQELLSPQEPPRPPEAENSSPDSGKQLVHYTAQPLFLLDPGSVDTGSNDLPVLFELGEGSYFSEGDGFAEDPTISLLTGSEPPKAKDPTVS
Chain of ETV5 (P41161 whole entry): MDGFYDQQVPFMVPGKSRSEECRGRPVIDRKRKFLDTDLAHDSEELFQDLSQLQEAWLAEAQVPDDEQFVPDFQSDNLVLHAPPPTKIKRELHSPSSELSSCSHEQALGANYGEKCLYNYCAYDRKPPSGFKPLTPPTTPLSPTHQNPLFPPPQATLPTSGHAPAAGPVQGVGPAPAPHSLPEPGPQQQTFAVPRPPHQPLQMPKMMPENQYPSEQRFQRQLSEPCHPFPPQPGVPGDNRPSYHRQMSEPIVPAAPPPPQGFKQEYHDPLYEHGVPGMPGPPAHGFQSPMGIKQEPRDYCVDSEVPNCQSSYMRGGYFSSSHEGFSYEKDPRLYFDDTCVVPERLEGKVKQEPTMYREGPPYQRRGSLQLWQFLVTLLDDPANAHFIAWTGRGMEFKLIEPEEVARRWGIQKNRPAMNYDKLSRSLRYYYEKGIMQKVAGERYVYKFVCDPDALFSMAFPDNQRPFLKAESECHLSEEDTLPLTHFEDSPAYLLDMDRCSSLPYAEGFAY
Chain of ELF4 (Q99607 whole entry): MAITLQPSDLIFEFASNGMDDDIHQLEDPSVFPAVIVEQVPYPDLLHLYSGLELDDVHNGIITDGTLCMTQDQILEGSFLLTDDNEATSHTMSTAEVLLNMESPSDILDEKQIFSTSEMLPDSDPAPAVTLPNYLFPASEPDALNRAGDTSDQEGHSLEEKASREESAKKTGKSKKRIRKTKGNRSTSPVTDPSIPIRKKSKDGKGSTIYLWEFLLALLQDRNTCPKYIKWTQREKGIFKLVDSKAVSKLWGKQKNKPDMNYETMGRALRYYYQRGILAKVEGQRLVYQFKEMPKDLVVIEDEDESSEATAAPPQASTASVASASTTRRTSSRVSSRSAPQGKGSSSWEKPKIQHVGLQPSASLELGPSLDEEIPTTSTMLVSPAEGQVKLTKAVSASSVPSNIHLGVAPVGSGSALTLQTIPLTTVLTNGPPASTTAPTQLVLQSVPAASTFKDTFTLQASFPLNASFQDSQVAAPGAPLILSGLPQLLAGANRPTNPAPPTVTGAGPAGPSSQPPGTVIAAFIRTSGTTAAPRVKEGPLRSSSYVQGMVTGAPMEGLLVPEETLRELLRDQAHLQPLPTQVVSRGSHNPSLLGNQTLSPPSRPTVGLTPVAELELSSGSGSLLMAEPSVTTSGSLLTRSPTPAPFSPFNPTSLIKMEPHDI

TTGGTG
binding signal (FEV): 1.22 fold enrichment (6-mer frequency, TF over GST control) | binding signal (ETV5): 1.32 fold enrichment (6-mer frequency, TF over GST control) | binding signal (HSF1): 1.18 fold enrichment (6-mer frequency, TF over GST control) | binding signal (SPIC): 1.32 fold enrichment (6-mer frequency, TF over GST control) | binding signal (ELF4): 1.3 fold enrichment (6-mer frequency, TF over GST control) | binding signal (ELK4): 1.44 fold enrichment (6-mer frequency, TF over GST control) | binding signal (ETV2): 1.52 fold enrichment (6-mer frequency, TF over GST control) | binding signal (ELF3): 1.3 fold enrichment (6-mer frequency, TF over GST control) | binding signal (CRX): 1.28 fold enrichment (6-mer frequency, TF over GST control) | binding signal (ETV1): 1.41 fold enrichment (6-mer frequency, TF over GST control) | binding signal (ERF): 1.28 fold enrichment (6-mer frequency, TF over GST control) | binding signal (ETV3L): 1.25 fold enrichment (6-mer frequency, TF over GST control) | binding signal (ETS2): 1.32 fold enrichment (6-mer frequency, TF over GST control) | binding signal (SPDEF): 1.33 fold enrichment (6-mer frequency, TF over GST control) | binding signal (ETV7): 1.15 fold enrichment (6-mer frequency, TF over GST control) | binding signal (ELF5): 1.27 fold enrichment (6-mer frequency, TF over GST control) | binding signal (ETV3): 1.32 fold enrichment (6-mer frequency, TF over GST control) | binding signal (ETV6): 1.18 fold enrichment (6-mer frequency, TF over GST control)
